Source: PubChem BioAssay (EPA / NIEHS)
“And” between values parts separate entries of the source, which are not always exact repeats. Identical values can stand only once. Some structures have more than one record in an assay (separate samples or runs), and their calls can disagree. The source made the active and inactive calls. How the source made its calls: active means hit-call score of the fitted dose curve at least 0.9, where 1 is the maximum; inactive means score below 0.9.

Legend:
[1] = read-out: Plasminogen activator inhibitor-1 (PAI1), SERPINE1 (gene 5054); assay: BSK_hDFCGF_PAI1: BioMAP Diversity Plus: hDFCGF Assay for Plasminogen activator inhibitor-1 (PAI1) Biomarker Activity (AID 2283066); settings: primary human foreskin fibroblasts; actives raise or lower the signal
Procedure, shortened: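 ELISA readout of PAI-1 from primary human skin fibroblast cultures, 24 h after compound addition. Gain or loss of signal was fitted bidirectionally against DMSO baseline.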

[2] = read-out: Intercellular Adhesion Molecule 1 (ICAM1), ICAM1 (gene 3383); assay: BSK_KF3CT_ICAM1: BioMAP Diversity Plus: KF3CT Assay for Intercellular Adhesion Molecule 1 (ICAM1) Biomarker Activity (AID 2283067); settings: primary human keratinocytes with fibroblasts; actives raise or lower the signal
Procedure, shortened: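 Bidirectional curve fitting against a DMSO baseline was applied to ICAM-1 ELISA signal from primary human skin co-cultures harvested 24 h after treatment, with SRB staining of parallel wells for overt cytotoxicity.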

[3] = read-out: Interferon-gamma inducible Protein 10 (IP10), CXCL10 (gene 3627); assay: BSK_KF3CT_IP10: BioMAP Diversity Plus: KF3CT Assay for Interferon-gamma inducible Protein 10 (IP10) Biomarker Activity (AID 2283068); settings: primary human keratinocytes with fibroblasts; actives raise or lower the signal
Procedure, shortened: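 KF3CT co-culture (keratinocytes + foreskin fibroblasts), 24 h compound, IP-10 by ELISA; bidirectional fit vs DMSO baseline.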

[4] = BSK_KF3CT_SRB: Viability Assessment in the BioMAP Diversity Plus: KF3CT Assay (AID 2283069); settings: primary human keratinocytes with fibroblasts
Procedure, shortened: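 Overt cytotoxicity is assessed as total protein by sulforhodamine B staining in parallel human skin co-cultures at 24 h after dosing. DMSO serves as negative control and baseline.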

[5] = read-out: TIMP metallopeptidase inhibitor 2 (TIMP2), TIMP2 (gene 7077); assay: BSK_KF3CT_TIMP2: BioMAP Diversity Plus: KF3CT Assay for TIMP metallopeptidase inhibitor 2 (TIMP2) Biomarker Activity (AID 2283071); settings: primary human keratinocytes with fibroblasts; actives raise or lower the signal
Procedure, shortened: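 ELISA readout of TIMP-2 in keratinocyte plus foreskin fibroblast co-cultures (human skin primary cells), 24 h post-dose. Gain or loss of signal fitted relative to DMSO.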

[6] = read-out: urokinase plasminogen activator (uPA), PLAU (gene 5328); assay: BSK_KF3CT_uPA: BioMAP Diversity Plus: KF3CT Assay for urokinase plasminogen activator (uPA) Biomarker Activity (AID 2283075); settings: primary human keratinocytes with fibroblasts; actives raise or lower the signal
Procedure, shortened: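 Values derive from bidirectional fitting against DMSO controls. Keratinocyte/foreskin fibroblast co-cultures received chemical; 24 h later uPA was detected by ELISA, with SRB total-protein staining in parallel wells for overt cytotoxicity.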

CD40, CD40 (gene 958) [7] = assay: BSK_LPS_CD40: BioMAP Diversity Plus: LPS Assay for CD40 Biomarker Activity (AID 2283076); settings: primary human HUVEC with PBMC; actives raise or lower the signal
Procedure, shortened: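 Using a multiplexed primary human co-culture (umbilical vein endothelium plus PBMC), CD40 was read by ELISA 24 h after dosing, with cytotoxicity tracked by sulforhodamine B staining of parallel cultures and activity fitted bidirectionally versus DMSO.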

[8] = read-out: Interleukin-8 (IL8), CXCL8 (gene 3576); assay: BSK_LPS_IL8: BioMAP Diversity Plus: LPS Assay for Interleukin-8 (IL8) Biomarker Activity (AID 2283078); settings: primary human HUVEC with PBMC; actives raise or lower the signal
Procedure, shortened: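 In this LPS system, chemical-treated human umbilical vein endothelium/PBMC co-cultures were harvested at 24 h for IL-8 ELISA.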

[9] = BSK_LPS_SRB: Viability Assessment in the BioMAP Diversity Plus: LPS Assay (AID 2283079); settings: primary human HUVEC with PBMC;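 further: total protein by sulforhodamine B absorbance as a cytotoxicity measure; measured one day after compound addition; fitted in both directions against DMSO so loss or gain of signal counts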
Procedure, shortened: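 Cytotoxicity endpoint in human endothelial–PBMC co-culture: 24 h exposure, then SRB (0.1%) staining, 560 nm read.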

[10] = read-out: Interleukin-1 alpha (IL1a), IL1A (gene 3552); assay: BSK_LPS_IL1a: BioMAP Diversity Plus: LPS Assay for Interleukin-1 alpha (IL1a) Biomarker Activity (AID 2283080); settings: primary human HUVEC with PBMC; actives raise or lower the signal
Procedure, shortened: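 Primary human HUVEC and PBMC co-culture stimulated with LPS is dosed and harvested at 24 h. Both increases and decreases in ELISA-measured IL-1a are scored relative to DMSO.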

[11] = read-out: Monocyte Chemoattractant Protein-1 (MCP1), CCL2 (gene 6347); assay: BSK_LPS_MCP1: BioMAP Diversity Plus: LPS Assay for Monocyte Chemoattractant Protein-1 (MCP1) Biomarker Activity (AID 2283081); settings: primary human HUVEC with PBMC; actives raise or lower the signal;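 on AC50: secreted MCP-1 protein quantified by ELISA in culture supernatant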
Procedure, shortened: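 Values derive from bidirectional fitting against DMSO of ELISA-measured MCP-1 in a human primary endothelial and mononuclear cell co-culture, 24 h after chemical addition under LPS activation.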

[12] = BSK_LPS_PGE2: BioMAP Diversity Plus: LPS Assay for Prostaglandin E2 (PGE2) Biomarker Activity (AID 2283082); settings: primary human HUVEC with PBMC; actives raise or lower the signal;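 on AC50: secreted prostaglandin E2 measured by ELISA in LPS-stimulated co-culture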
Procedure, shortened: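 ELISA read-out of PGE2 from human umbilical vein endothelial cells co-cultured with peripheral blood mononuclear cells under LPS, 24 h post-dose. Gain or loss of signal scored relative to DMSO baseline.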

[13] = read-out: Vascular cell adhesion molecule 1 (VCAM1), VCAM1 (gene 7412); assay: BSK_LPS_VCAM1: BioMAP Diversity Plus: LPS Assay for Vascular cell adhesion molecule 1 (VCAM1) Biomarker Activity (AID 2283086); settings: primary human HUVEC with PBMC; actives raise or lower the signal
Procedure, shortened: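 ELISA read-out of VCAM-1 at 24 h post-dosing in an LPS-driven HUVEC/PBMC primary human co-culture; gain or loss of signal fitted bidirectionally against DMSO baseline. Cytotoxicity tracked in parallel cultures by SRB total-protein staining.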

CD38, CD38 (gene 952) = assay: BSK_SAg_CD38: BioMAP Diversity Plus: SAg Assay for CD38 Biomarker Activity (AID 2283087); settings: primary human HUVEC with PBMC; actives raise or lower the signal
Procedure, shortened: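 Measures CD38 on a human endothelial/PBMC co-culture driven by SEB and TSST-1, 24 h after compound exposure, using ELISA with fluorescence detection; DMSO defines baseline for bidirectional curve fitting.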

CD40, CD40 (gene 958) [14] = assay: BSK_SAg_CD40: BioMAP Diversity Plus: SAg Assay for CD40 Biomarker Activity (AID 2283088); settings: primary human HUVEC with PBMC; actives raise or lower the signal
Procedure, shortened: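 Endpoint derived by fitting increases or decreases versus DMSO controls. CD40 is detected by fluorescence ELISA in a human vascular co-culture of endothelium and PBMC at 24 h.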

[15] = read-out: Monocyte Chemoattractant Protein-1 (MCP1), CCL2 (gene 6347); assay: BSK_SAg_MCP1: BioMAP Diversity Plus: SAg Assay for Monocyte Chemoattractant Protein-1 (MCP1) Biomarker Activity (AID 2283090); settings: primary human HUVEC with PBMC; actives raise or lower the signal
Procedure, shortened: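 Values derive from bidirectional fitting of ELISA-measured MCP1 against DMSO controls. Readings were taken 24 h after dosing human vascular endothelial cells co-cultured with peripheral blood mononuclear cells under superantigen stimulation.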

[16] = read-out: E-selectin (Homo sapiens) (UniProt P16581); assay: BSK_SAg_Eselectin: BioMAP Diversity Plus: SAg Assay for Eselectin Biomarker Activity (AID 2283091); settings: primary human HUVEC with PBMC; actives raise or lower the signal
Procedure, shortened: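 Endpoint values derive from bidirectional fitting relative to DMSO, using ELISA-measured E-selectin in a human vascular co-culture (umbilical vein endothelium plus PBMC) sampled 24 h after dosing.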

[17] = read-out: Monokine induced gamma interferon (MIG), CXCL9 (gene 4283); assay: BSK_SAg_MIG: BioMAP Diversity Plus: SAg Assay for Monokine induced gamma interferon (MIG) Biomarker Activity (AID 2283092); settings: primary human HUVEC with PBMC; actives raise or lower the signal
Procedure, shortened: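 Measures CXCL9 protein by ELISA in a human vascular primary-cell co-culture (umbilical vein endothelium with PBMC) 24 h after chemical addition. Activity is scored up or down from the DMSO control.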

[18] = read-out: Interleukin-8 (IL8), CXCL8 (gene 3576); assay: BSK_SAg_IL8: BioMAP Diversity Plus: SAg Assay for Interleukin-8 (IL8) Biomarker Activity (AID 2283094); settings: primary human HUVEC with PBMC; actives raise or lower the signal
Procedure, shortened: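 HUVEC/PBMC co-culture, 24 h post-dose; IL-8 by ELISA. Gain or loss of signal fitted bidirectionally vs DMSO baseline.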

[19] = BSK_SAg_Proliferation: Cell Proliferation Assessment in the BioMAP Diversity Plus: SAg Assay (AID 2283095); settings: primary human HUVEC with PBMC;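 further: relative cell number as total protein by SRB absorbance in sub-confluent culture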
Procedure, shortened: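 HUVEC/PBMC co-culture, 96-well. TCA-fixed (10%), 0.1% SRB stain, A560 at 96 h. Protein content used as viability readout; bidirectional fitting vs DMSO control.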

Measured: AC50

Sequence of E-selectin (Homo sapiens) (P16581 whole entry, looked up): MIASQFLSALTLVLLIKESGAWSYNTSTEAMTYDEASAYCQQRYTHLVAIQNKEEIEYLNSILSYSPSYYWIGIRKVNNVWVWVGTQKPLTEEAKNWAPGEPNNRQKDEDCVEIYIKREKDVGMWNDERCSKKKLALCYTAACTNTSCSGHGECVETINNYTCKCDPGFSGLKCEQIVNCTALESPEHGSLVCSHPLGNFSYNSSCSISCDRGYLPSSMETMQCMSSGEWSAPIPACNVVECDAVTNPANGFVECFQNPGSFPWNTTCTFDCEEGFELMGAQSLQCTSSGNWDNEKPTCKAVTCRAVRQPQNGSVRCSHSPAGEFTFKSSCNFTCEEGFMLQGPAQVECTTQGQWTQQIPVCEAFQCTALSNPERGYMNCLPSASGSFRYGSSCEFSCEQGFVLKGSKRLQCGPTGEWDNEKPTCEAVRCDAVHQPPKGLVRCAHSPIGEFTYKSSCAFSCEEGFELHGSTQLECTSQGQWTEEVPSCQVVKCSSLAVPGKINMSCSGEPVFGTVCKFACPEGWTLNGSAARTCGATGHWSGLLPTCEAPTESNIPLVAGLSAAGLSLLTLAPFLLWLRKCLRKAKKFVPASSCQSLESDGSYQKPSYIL

CCCOC(=O)c1ccccc1C(=O)OCCC
active: [15] 20 µM
inactive: all other assays above

O=C(O)CCCc1ccc(N(CCCl)CCCl)cc1
inactive: [1] | [4] | [6] | [8] | [12] | [17]
active: [2] 20 µM | [3] 31.9 µM and 36.2 µM | [5] 30.6 µM and 32.6 µM | CD40, CD40 (gene 958) [7] 20 µM | [8] 25.4 µM | [9] 20 µM | [10] 34.8 µM and 20 µM | [11] 20 µM | [13] 20 µM and 28.3 µM | CD38, CD38 (gene 952) 26.6 µM and 12.3 µM | CD40, CD40 (gene 958) [14] 20 µM | [15] 20 µM and 27.2 µM | [16] 31 µM and 20 µM | [18] 20 µM and 10.2 µM | [19] 16.4 µM and 12.2 µM

CC(C)(C)C(=O)CCl
active: [1] 0.405 µM | CD40, CD40 (gene 958) [7] 28.7 µM | [10] 33.9 µM | [13] 24.3 µM | CD38, CD38 (gene 952) 27 µM | [16] 20 µM | [19] 23.1 µM
not listed: [8]
inactive: all other assays above

CCC(C)c1cc([N+](=O)[O-])cc([N+](=O)[O-])c1OC(=O)C=C(C)C (stereo not given)
active: [1] 3.95 µM | [2] 25 µM | [3] 13.9 µM | [4] 31.7 µM | [5] 21.1 µM | [6] 30.3 µM | CD40, CD40 (gene 958) [7] 7.46 µM | [8] 20 µM | [9] 13.3 µM | [10] 20 µM | [11] 13.4 µM | [12] 5.41 µM | [13] 20 µM | CD38, CD38 (gene 952) 10.3 µM | CD40, CD40 (gene 958) [14] 7.96 µM | [15] 12.6 µM | [16] 8.28 µM | [17] 35 µM | [19] 8.87 µM
inactive: [18]

O=[N+]([O-])C=Cc1ccccc1
active: [1] 4.03 µM | [2] 6.1 µM | [3] 6.18 µM | [4] 2.46 µM | [5] 8.02 µM | [6] 10.2 µM | CD40, CD40 (gene 958) [7] 5.97 µM | [8] 20 µM | [9] 11 µM | [10] 8.05 µM | [11] 10.3 µM | [12] 5.81 µM | [13] 8.21 µM | CD38, CD38 (gene 952) 24.9 µM | CD40, CD40 (gene 958) [14] 20 µM | [15] 20 µM | [16] 20 µM | [17] 20 µM | [18] 11.3 µM | [19] 3.07 µM

Clc1ccc(-c2ccccc2)cc1
active: [12] 17.2 µM
inactive: all other assays above

C=CCN(CC=C)C(=O)C(Cl)Cl
inactive: all assays above

O=c1c2ccccc2c(=O)c2c1cc(Cl)c1[nH]c3c([nH]c12)c(Cl)cc1c(=O)c2ccccc2c(=O)c13
inactive: all assays above
